In PubChem BioAssay (NCI):
The panel holds about 83,000 compounds, 20% with a hit somewhere; the sample as a whole holds those more often.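 Cells were grown in 96-well plates and exposed to the test compound at a single concentration for 48 hours; results are reported as percent growth, with values below 10 considered active.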 Unmarked numbers belong to inactive results. Active and inactive are the calls of the source.

Tested on: MALME-3M melanoma
Test: NCI-60 one-dose screen, 48 h (100 = growth as untreated, 0 = no growth, -100 = all killed)
Settings: 10 µM unless noted

| Compound | growth |
| --- | --- |
| O=C1CC(c2ccc(O)c(O)c2)Oc2cc(O)c([C@@H]3O[C@H](CO)[C@@H](O)[C@H](O)[C@H]3O)c(O)c21 (stereo partly drawn) | 110% |
| O=C(NCc1ccccc1)c1ccc2c(c1)NC(=O)[C@@H]1CCCN21 | 92.2% |
| CCc1ccc(OCc2ccccc2C(=O)Nc2ccc3nc(C)cc(N)c3c2)cc1 | -86.4% (active) |
| CSc1cccc(NC(=O)Nc2nc3c(C)cccc3s2)c1 | 93.5% |
| COC(=O)[C@]1(C)CCC[C@]2(C)[C@H]3C[C@H]4C(C(C)C)=C[C@]3(CC[C@H]21)[C@@H]1C(=O)N(CCC#N)C(=O)[C@@H]14 | 103% |
| CC1=C(CCCOC(=O)NCCCl)C2=C(C)C3(CC3)[C@@](C)(O)C(=O)C2=C1 | 34.6% |
| COc1ccc2[nH]c(-c3ccccc3)c(C=C(C#N)C#N)c2c1 | 55.1% |
| Cc1nn(-c2ccc(-c3ccc(OC(F)(F)F)cc3)cc2)c2nc(-c3ccccc3)nc(N)c12 | 118% |
| O=S(=O)(O)c1ccc(N=NSc2ccc3ccccc3c2)cc1 | 92.3% |
| O=c1c2ccccc2n(CC(O)CN2CCCC2)c2c(Br)cccc12 (stereo not drawn) | 125% |
| CS(=O)(=O)O[C@@H]1C(=O)N(c2cc3c4ccccc4ccc3c3ccccc23)[C@H]1c1ccc(F)cn1 | 74.2% |
| CC(C)(C)c1nn(-c2ccccc2)c2c1COCN2Cc1ccc(Cl)cc1 | 90.2% |
| Cc1cc(NC(=O)CNc2nc(Oc3ccc(F)cc3)nc(-c3ccc(F)cc3)n2)ccc1Cl | 109% |
| CC(=O)c1cc2c(N)c(C(=O)Nc3ccccn3)sc2nc1C | 90.1% |
| CCOC(=O)c1sc(/N=C2\NC(=O)/C(=C/c3ccc(N4CCN(C)CC4)cc3)S2)nc1C | 99.7% |
| O=C(/C(=C/c1ccc([N+](=O)[O-])cc1)SCc1ccc(F)cc1)c1ccc(Cl)cc1 | 91.9% |
| Cc1cnc(-c2ccc(-c3ccc(NC(=O)Nc4c(F)cc(F)cc4F)cc3F)c3c2C(=O)NC3)[nH]1 | -3.16% (active) |
| COc1ccc(Nc2cc(NC(=O)CNc3cc(OC)c(Cl)c(OC)c3Cl)ncn2)cc1 | 106% |
| Nc1n[nH]c2cccc(C#Cc3cccc(NC(=O)c4cc(N5CCOCC5)cc(C(F)(F)F)c4)c3)c12 | -18.1% (active) |

| Compound | growth |
| --- | --- |
| CC(C)(C)CC(C)(C)Cc1ccc(OCCOCC[N+](C)(C)Cc2ccccc2)cc1 | -40.2% (active) |
| CCOCc1cc(C(C)(C)C)ccc1O | 104% |
| C=C1C(=O)O[C@H]2[C@H]1CC/C(COC(=O)Nc1nc3ccccc3[nH]1)=C\CC[C@@]1(C)O[C@@H]21 | 48.6% |
| C=C(C)[C@@H]1CC[C@]2(C(=O)n3ccnc3)CC[C@]3(C)[C@H](CC[C@@H]4[C@@]5(C)CCCNC(C)(C)[C@@H]5CC[C@]43C)[C@@H]12 | -74.4% (active) |
| C=C(C)[C@@H]1CC[C@]2(C(=O)O)CC[C@]3(C)[C@H](CC[C@@H]4[C@@]5(C)C[C@@H](CC#Cc6ccccc6C)C(=O)C(C)(C)[C@@H]5CC[C@]43C)[C@@H]12 | 61.1% |
| Clc1ccc2c(NCCCNC3CCCCC3)ccnc2c1 | 116% |
| CN(C)C(CNc1oc(-c2cccc3ccccc23)nc1C#N)c1ccco1 (stereo not drawn) | 98% |
| c1cc(CNC23CC4CC(CC(C4)C2)C3)cc(C[N+](Cc2cccc(CNC34CC5CC(CC(C5)C3)C4)c2)(Cc2cccc(CNC34CC5CC(CC(C5)C3)C4)c2)Cc2cccc(CNC34CC5CC(CC(C5)C3)C4)c2)c1 (stereo not drawn) | 6.44% [42 µM] (active) |
| O=C1CCc2ccccc2N1 | 88.5% |
| Cc1cnc(SCc2ccc(Cl)cc2Cl)nc1Nc1ccc(Cl)c(Cl)c1 | 103% |
| COc1cc(C2=NN(C(C)=O)C(c3cccc(Nc4ccnc5cc(C(F)(F)F)ccc45)c3)C2)cc(OC)c1OC (stereo not drawn) | 78.9% |
| CCOC(=O)c1c(-c2ccc(O)cc2)c(C#N)c2c(C#N)c(N)nn2c1N | 39.4% |
| CN(C)CCCn1c2c(c3cc(-c4ccco4)ccc3c1=O)C(=O)c1ccccc1-2 | 113% |
| Nc1cc(N)c(S(=O)(=O)O)cc1N=Nc1cc([N+](=O)[O-])ccc1O | 103% |
| COc1cc(/C=N/Nc2nc(-c3ccc(F)cc3)c(C#N)c(N3CCOCC3)n2)ccc1O | 122% |
| COc1cc(-c2csc(NC(=O)Nc3ccc(Cl)cc3)n2)cc(OC)c1OC | 61.3% |
| N#CCNc1ccc(C(=O)O)cc1 | 105% |
| CCOC(=O)c1ccc(Nc2ncnc3ccc(NC(=O)c4ccccc4)cc23)cc1 | 109% |
| COC(=O)/C=C/c1cc(OC(C)=O)c2c(c1)C(C(=O)OC)C(c1ccc(OC(C)=O)c(OC(C)=O)c1)O2 (stereo not drawn) | 66.3% |
